Laboratory results published in PubChem BioAssay (EPA / NIEHS).
Several values for one entry are separate records, joined by “and”; a condition that tells them apart may be missing. Identical values can stand only once. Inconclusive results are not listed. Where a structure was tested more than once in an assay, its records may differ in their call. Activity calls are given as the source filed them. Rule for the calls, unless noted: active = hit-call score of the fitted dose curve at least 0.9, where 1 is the maximum; inconclusive = response in the unintended direction; inactive = score below 0.9.

Legend:
[1] = biological target: human Peroxisome Proliferator-activated Receptor alpha (PPARa), PPARA (gene 5465) (UniProt Q07869); experiment: ATG_PPARa_TRANS: Attagene TRANS-FACTORIAL HepG2 Assay for human Peroxisome Proliferator-activated Receptor alpha (PPARa) (AID 2283001);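 for AC50: potency for gain of reporter signal over DMSO so agonist or activator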
How it was run: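 Reporter transcripts from GAL4-UAS units in transfected HepG2 were quantified 24 h after dosing. Detection used reverse transcription, PCR, fluorescent primer extension and capillary electrophoresis, with DMSO as baseline.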

[2] = read-out: Intercellular Adhesion Molecule 1 (ICAM1), ICAM1 (gene 3383); experiment: BSK_3C_ICAM1: BioMAP Diversity Plus: 3C Assay for Intercellular Adhesion Molecule 1 (ICAM1) Biomarker Activity (AID 2283003; active = hit-call score of the fitted dose curve at least 0.9, where 1 is the maximum; inactive = score below 0.9); settings: primary human endothelial cells (HUVEC); actives raise or lower the signal
How it was run: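 Human vascular endothelial primary cells, 3C conditions, 24 h treatment. ICAM-1 by ELISA.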

[3] = BSK_3C_Proliferation: Cell Proliferation Assessment in the BioMAP Diversity Plus: 3C Assay (AID 2283006; active = hit-call score of the fitted dose curve at least 0.9, where 1 is the maximum; inactive = score below 0.9;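 for AC50: potency may reflect either rise or fall in cell number versus DMSO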); settings: primary human endothelial cells (HUVEC)
How it was run: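 Proliferation of human vascular endothelial primary cells after 48 h dosing, quantified as SRB-stained protein at 560 nm relative to DMSO.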

[4] = biological target: Peroxisome proliferator-activated receptor gamma (Homo sapiens) (UniProt P37231); experiment: ATG_PPARg_TRANS: Attagene TRANS-FACTORIAL HepG2 Assay for human Peroxisome Proliferator-activated Receptor-gamma (PPARg) (AID 2283007)
How it was run: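 Twenty-four hours after chemical dosing of transiently transfected HepG2 cells, isolated RNA was converted to cDNA, reporter sequences amplified and 6-FAM-labelled, then HpaI-digested and analysed by capillary electrophoresis. Signal increase against DMSO was fitted.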

[5] = biological target: Nuclear receptor subfamily 1 group I member 2 (Homo sapiens) (UniProt O75469); experiment: ATG_PXR_TRANS: Attagene TRANS-FACTORIAL HepG2 Assay for human Pregnane X Receptor (PXR) (AID 2283008)
How it was run: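 HepG2 cells transiently transfected with multiple reporter units, here a PXR-GAL4 chimera driving a GAL4-UAS reporter; 24 h compound exposure. Reporter mRNA measured by RT-PCR, FAM labelling and capillary electrophoresis; gain of signal fitted against DMSO baseline.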

[6] = biological target: human Retinoic Acid Receptor beta (RARb), RARB (gene 5915) (UniProt P10826); experiment: ATG_RARb_TRANS: Attagene TRANS-FACTORIAL HepG2 Assay for human Retinoic Acid Receptor beta (AID 2283004)
How it was run: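 Induction of reporter mRNA from a chimeric RARb-Gal4 construct was measured by RT-PCR, FAM labelling, HpaI digestion and capillary electrophoresis. Measurements followed 24 h compound treatment of transiently transfected human HepG2 liver cells, with DMSO as baseline.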

[7] = biological target: human Retinoic Acid Receptor gamma (RARg), RARG (gene 5916) (UniProt P13631); experiment: ATG_RARg_TRANS: Attagene TRANS-FACTORIAL HepG2 Assay for human Retinoic Acid Receptor gamma (RARg) (AID 2283009)
How it was run: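 HepG2, RARg-GAL4 TRANS system, 24 h exposure; reporter mRNA by RT-PCR + CE fluorescence; increase over DMSO.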

[8] = biological target: human RAR-related Orphan Receptor beta (RORb), RORB (gene 6096) (UniProt Q92753); experiment: ATG_RORb_TRANS: Attagene TRANS-FACTORIAL HepG2 Assay for human RAR-related Orphan Receptor beta (RORb) (AID 2283010);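 for AC50: potency for increased reporter mRNA meaning activation of RORb-Gal4 chimera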
How it was run: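 In this TRANS-format test, human HepG2 cells express chimeric NR-Gal4 fusion proteins driving GAL4-UAS reporters. After 24 h dosing, reporter transcripts are measured by fluorescent RT-PCR/capillary electrophoresis, with DMSO as negative control.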

[9] = biological target: human Peroxisome Proliferator-activated Receptor delta (PPARd), PPARD (gene 5467) (UniProt Q03181); experiment: ATG_PPARd_TRANS: Attagene TRANS-FACTORIAL HepG2 Assay for human Peroxisome Proliferator-activated Receptor delta (PPARd) (AID 2283002)
How it was run: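 Transient HepG2 transfection (multiple GAL4-UAS RTUs, chimeric receptor-Gal4); 24 h dosing; total RNA → oligo(dT) RT → PCR → 6-FAM primer extension → HpaI cut → CE. Positive direction vs DMSO.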

[10] = biological target: Retinoic acid receptor alpha (Homo sapiens) (UniProt P10276); experiment: ATG_RARa_TRANS: Attagene TRANS-FACTORIAL HepG2 Assay for human Retinoic Acid Receptor alpha (RARa) (AID 2283005)
How it was run: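 Reporter transcripts, measured by RT-PCR with fluorescent labeling and capillary electrophoresis after 24 h dosing, reflect activity of an exogenous human RARa–GAL4 fusion in transiently transfected HepG2. Fitted for increase relative to DMSO.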

Sequence of human RAR-related Orphan Receptor beta (RORb), RORB (gene 6096) (Q92753 whole entry, looked up, the tested form may be a part): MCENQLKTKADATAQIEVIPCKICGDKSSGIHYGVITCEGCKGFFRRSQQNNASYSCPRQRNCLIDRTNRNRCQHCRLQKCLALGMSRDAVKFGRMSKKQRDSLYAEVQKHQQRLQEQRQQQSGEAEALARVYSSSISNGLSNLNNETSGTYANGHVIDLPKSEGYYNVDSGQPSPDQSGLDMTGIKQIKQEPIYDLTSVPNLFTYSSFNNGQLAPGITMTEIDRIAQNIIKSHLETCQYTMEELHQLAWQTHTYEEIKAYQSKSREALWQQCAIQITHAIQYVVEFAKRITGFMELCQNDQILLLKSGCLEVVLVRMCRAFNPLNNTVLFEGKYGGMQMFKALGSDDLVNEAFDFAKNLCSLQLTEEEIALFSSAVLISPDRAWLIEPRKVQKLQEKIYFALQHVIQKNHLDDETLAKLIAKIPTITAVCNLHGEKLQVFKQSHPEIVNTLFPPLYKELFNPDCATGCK
Sequence of human Peroxisome Proliferator-activated Receptor alpha (PPARa), PPARA (gene 5465) (Q07869 whole entry, looked up, the tested form may be a part): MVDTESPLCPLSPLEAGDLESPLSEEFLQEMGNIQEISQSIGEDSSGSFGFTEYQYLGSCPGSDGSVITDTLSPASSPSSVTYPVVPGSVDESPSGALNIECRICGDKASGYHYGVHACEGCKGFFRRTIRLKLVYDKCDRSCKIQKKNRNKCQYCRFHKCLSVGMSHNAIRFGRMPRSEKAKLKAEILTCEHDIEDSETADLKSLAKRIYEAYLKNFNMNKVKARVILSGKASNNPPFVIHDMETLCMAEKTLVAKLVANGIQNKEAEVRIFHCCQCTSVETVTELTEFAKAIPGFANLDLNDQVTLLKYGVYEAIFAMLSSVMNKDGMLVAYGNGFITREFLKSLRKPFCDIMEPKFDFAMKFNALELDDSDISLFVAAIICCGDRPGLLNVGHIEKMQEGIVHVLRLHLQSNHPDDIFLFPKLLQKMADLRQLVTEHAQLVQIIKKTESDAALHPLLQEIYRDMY
Sequence of Peroxisome proliferator-activated receptor gamma (Homo sapiens) (P37231 whole entry, looked up): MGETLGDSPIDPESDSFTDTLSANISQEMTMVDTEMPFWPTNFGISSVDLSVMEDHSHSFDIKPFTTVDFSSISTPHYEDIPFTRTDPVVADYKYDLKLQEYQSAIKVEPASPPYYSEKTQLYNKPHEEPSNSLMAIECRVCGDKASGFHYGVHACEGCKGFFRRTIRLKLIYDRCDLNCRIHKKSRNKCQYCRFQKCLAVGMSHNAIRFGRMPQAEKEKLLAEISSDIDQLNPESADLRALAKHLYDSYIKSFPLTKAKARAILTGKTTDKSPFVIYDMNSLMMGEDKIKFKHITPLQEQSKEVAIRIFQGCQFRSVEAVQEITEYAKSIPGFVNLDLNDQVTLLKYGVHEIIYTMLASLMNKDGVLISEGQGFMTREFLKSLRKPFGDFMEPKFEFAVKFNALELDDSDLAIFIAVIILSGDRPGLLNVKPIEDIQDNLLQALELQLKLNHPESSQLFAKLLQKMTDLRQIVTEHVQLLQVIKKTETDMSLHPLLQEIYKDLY
Sequence of human Retinoic Acid Receptor beta (RARb), RARB (gene 5915) (P10826 whole entry, looked up, the tested form may be a part): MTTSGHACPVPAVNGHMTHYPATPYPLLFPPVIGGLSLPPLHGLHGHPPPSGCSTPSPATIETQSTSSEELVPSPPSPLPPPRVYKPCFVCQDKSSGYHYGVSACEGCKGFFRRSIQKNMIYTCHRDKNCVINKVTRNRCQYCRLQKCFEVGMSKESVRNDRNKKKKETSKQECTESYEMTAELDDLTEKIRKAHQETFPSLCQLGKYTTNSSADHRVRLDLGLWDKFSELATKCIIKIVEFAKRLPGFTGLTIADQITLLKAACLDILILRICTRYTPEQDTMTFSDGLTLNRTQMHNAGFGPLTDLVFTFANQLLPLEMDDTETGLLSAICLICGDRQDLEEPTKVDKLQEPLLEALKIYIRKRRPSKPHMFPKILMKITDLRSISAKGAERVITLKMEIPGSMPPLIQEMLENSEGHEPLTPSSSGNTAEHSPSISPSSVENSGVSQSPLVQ
Sequence of human Peroxisome Proliferator-activated Receptor delta (PPARd), PPARD (gene 5467) (Q03181 whole entry, looked up, the tested form may be a part): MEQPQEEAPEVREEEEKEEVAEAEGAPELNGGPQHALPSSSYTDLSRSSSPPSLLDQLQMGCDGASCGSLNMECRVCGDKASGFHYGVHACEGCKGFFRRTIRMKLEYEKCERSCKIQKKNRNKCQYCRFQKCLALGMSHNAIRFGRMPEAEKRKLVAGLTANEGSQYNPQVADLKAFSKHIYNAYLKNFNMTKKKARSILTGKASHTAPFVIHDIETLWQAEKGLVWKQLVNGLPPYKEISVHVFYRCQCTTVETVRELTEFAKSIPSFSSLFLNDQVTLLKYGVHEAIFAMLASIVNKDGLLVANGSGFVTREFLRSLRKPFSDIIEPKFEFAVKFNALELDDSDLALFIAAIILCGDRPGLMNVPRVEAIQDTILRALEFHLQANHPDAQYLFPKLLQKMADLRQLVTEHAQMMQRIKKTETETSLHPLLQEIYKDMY
Sequence of Retinoic acid receptor alpha (Homo sapiens) (P10276 whole entry, looked up, the tested form may be a part): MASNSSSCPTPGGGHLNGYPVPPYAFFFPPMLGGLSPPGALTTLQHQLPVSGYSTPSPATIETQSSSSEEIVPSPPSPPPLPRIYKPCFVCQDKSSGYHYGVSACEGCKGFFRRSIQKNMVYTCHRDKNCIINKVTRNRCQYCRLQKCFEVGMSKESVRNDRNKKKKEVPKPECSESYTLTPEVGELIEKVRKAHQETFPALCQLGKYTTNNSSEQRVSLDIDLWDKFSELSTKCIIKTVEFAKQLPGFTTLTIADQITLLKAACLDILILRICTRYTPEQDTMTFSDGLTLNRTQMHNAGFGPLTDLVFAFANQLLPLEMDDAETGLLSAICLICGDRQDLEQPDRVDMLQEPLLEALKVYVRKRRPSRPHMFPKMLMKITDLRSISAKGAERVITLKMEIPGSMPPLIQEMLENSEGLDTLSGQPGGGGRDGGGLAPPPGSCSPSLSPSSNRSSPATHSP
Sequence of Nuclear receptor subfamily 1 group I member 2 (Homo sapiens) (O75469 whole entry, looked up, the tested form may be a part): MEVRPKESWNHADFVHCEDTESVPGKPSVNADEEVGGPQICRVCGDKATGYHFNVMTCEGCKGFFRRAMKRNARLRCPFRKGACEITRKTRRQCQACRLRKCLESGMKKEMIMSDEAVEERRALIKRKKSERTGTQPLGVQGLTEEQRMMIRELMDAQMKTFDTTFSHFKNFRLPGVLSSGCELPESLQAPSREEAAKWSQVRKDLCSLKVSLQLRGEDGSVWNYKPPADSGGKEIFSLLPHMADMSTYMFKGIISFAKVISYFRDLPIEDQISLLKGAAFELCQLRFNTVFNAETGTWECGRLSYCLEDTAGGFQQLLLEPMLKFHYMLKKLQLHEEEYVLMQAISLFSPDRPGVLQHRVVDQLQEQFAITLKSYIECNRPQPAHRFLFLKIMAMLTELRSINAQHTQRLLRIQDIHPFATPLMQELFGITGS
Sequence of human Retinoic Acid Receptor gamma (RARg), RARG (gene 5916) (P13631 whole entry, looked up, the tested form may be a part): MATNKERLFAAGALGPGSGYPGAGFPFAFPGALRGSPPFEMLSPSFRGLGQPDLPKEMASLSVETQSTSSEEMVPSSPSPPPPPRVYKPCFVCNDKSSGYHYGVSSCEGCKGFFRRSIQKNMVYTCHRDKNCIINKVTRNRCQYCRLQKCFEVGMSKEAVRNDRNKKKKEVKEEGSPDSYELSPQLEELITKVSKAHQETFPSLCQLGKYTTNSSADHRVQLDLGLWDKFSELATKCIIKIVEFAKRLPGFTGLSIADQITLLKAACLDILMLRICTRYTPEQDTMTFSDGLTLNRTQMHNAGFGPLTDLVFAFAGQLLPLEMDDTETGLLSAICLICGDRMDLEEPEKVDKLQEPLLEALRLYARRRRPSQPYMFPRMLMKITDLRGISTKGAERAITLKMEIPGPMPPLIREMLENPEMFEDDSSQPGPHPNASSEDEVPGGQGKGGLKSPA

## CCCCCCCCCCCCCCCCOS(=O)(=O)O
[1]
  AC50: 9.15 µM (active)
[2]
  outcome: inactive
[3]
  outcome: inactive
[4]
  AC50: 16.9 µM (active)
[5]
  outcome: inactive

## c1ccc2ncccc2c1
[1]
  outcome: inactive
[2]
  outcome: inactive
[3]
  outcome: inactive

## COc1cc(C(C)C)c2c(c1)S(=O)(=O)N(COc1cc(=O)n3cccc(OCCN4CCCCC4)c3n1)C2=O
[1]
  outcome: inactive
[2]
  outcome: inactive
[6]
  outcome: inactive
[3]
  AC50: 4.63 µM (active)
[4]
  AC50: 2.75 µM (active)
[5]
  AC50: 0.836 µM (active)
[7]
  outcome: inactive
[8]
  AC50: 3.53 µM (active)

## O=c1[nH]cnc2c1ncn2[C@H]1CC[C@@H](CO)O1
[9]
  outcome: inactive
[2]
  outcome: inactive
[6]
  outcome: inactive
[3]
  outcome: inactive
[4]
  outcome: inactive
[5]
  outcome: inactive

## NC(=O)N(O)[C@@H]1COc2cc(OCc3ccccc3)ccc21
[1]
  outcome: inactive
[2]
  outcome: inactive
[6]
  outcome: inactive
[3]
  outcome: inactive
[4]
  outcome: inactive
[5]
  outcome: inactive

## Cc1ccc(S(=O)(=O)NC(=O)NN2CCCCCC2)cc1
[1]
  outcome: inactive
[2]
  outcome: inactive
[3]
  outcome: inactive
[4]
  outcome: inactive
[5]
  outcome: inactive
[7]
  outcome: inactive
[8]
  outcome: inactive

## CC(=O)c1ccccc1
[1]
  outcome: inactive
[2]
  outcome: inactive
[3]
  outcome: inactive
[4]
  outcome: inactive

## Cn1c(=O)c2[nH]cnc2n(C)c1=O
[1]
  outcome: inactive
[2]
  outcome: inactive
[3]
  outcome: inactive
[4]
  outcome: inactive
[5]
  outcome: inactive

## OCc1ccccc1
[1]
  outcome: inactive
[2]
  outcome: inactive
[6]
  outcome: inactive
[10]
  outcome: inactive
[3]
  outcome: inactive
[4]
  outcome: inactive

## FC(F)(F)COC(OCC(F)(F)F)OCC(F)(F)F
[9]
  outcome: inactive
[2]
  outcome: inactive
[6]
  outcome: inactive
[10]
  outcome: inactive
[3]
  outcome: inactive
[4]
  outcome: inactive
[5]
  outcome: inactive
[8]
  outcome: inactive

## Cc1nc(-c2ccccn2)ncc1C(=O)Nn1cc(C)c2cc(F)ccc21
[9]
  outcome: inactive
[2]
  outcome: inactive
[6]
  outcome: inactive
[3]
  outcome: inactive
[4]
  AC50: 7.87 µM (active)
[5]
  AC50: 0.775 µM (active)

## CC1(C)C(=O)N(Cl)C(=O)N1Cl
[1]
  outcome: inactive
[2]
  outcome: inactive
[3]
  outcome: inactive

## OCCNCCO
[9]
  outcome: inactive
[2]
  outcome: inactive
[3]
  outcome: inactive

## O=C(NO)C1(NS(=O)(=O)c2ccc(Oc3ccc(F)cc3)cc2)CCOCC1
[9]
  outcome: inactive
[2]
  outcome: inactive
[6]
  outcome: inactive
[3]
  outcome: inactive
[4]
  outcome: inactive
[5]
  AC50: 31.7 µM (active)
[7]
  outcome: inactive

## CC(C)CCCCCCOC(=O)C1CCCCC1C(=O)OCCCCCCC(C)C (configuration not stated)
[1]
  outcome: inactive
[2]
  outcome: inactive
[6]
  outcome: inactive
[3]
  outcome: inactive
[4]
  outcome: inactive
[5]
  AC50: 1.37 µM (active)
[8]
  outcome: inactive

## O=C(O)c1cccc(C(=O)O)c1
[1]
  outcome: inactive
[2]
  outcome: inactive
[6]
  outcome: inactive
[10]
  outcome: inactive
[3]
  outcome: inactive

## C[C@]12C=CC(=O)C=C1CC[C@H]1[C@@H]3C[C@@H](O)[C@](O)(C(=O)CO)[C@@]3(C)C[C@H](O)[C@@]12F
[1]
  outcome: inactive
[2]
  outcome: inactive
[3]
  outcome: inactive
[5]
  outcome: inactive
[8]
  outcome: inactive

## CCCCCCCC/C=C\CCCCCCCC(=O)OC[C@@H](O)[C@H]1OC[C@H](O)[C@H]1O
[1]
  outcome: inactive
[2]
  outcome: inactive
[10]
  outcome: inactive
[3]
  outcome: inactive
[4]
  outcome: inactive
[7]
  outcome: inactive

## CCc1ccc(O)c(C(C)(C)C)c1
[1]
  outcome: inactive
[2]
  AC50: 31.5 µM (active)
[3]
  AC50: 34.8 µM (active)
[4]
  outcome: inactive
[5]
  AC50: 17.4 µM (active)
[8]
  outcome: inactive

## OC(O)(C(F)C(O)(O)C(F)(F)F)C(F)(F)F
[9]
  outcome: inactive
[2]
  outcome: inactive
[6]
  outcome: inactive
[3]
  AC50: 27.3 µM (active)
  outcome: inactive
[4]
  AC50: 150 µM (active) and 94.2 µM (active)
[5]
  outcome: inactive
[7]
  outcome: inactive
